# From article PMC7862700, “An all-to-all approach to the identification of sequence-specific readers for epigenetic DNA modifications on cytosine”
# How the values were obtained:
# Experiment in all cases: DAPPL (digital affinity profiling via proximity ligation, sequencing); 10 mM Tris-HCl pH 7.5, 50 mM NaCl, 1 mM DTT, 4% glycerol, room temperature, 30 min; GST-TFs on glutathione beads, 16-mer random dsDNA library, 0.1% formaldehyde crosslink after washing; high values mean tight binding
# FLI1 = molecular target: T1, FLI1 (Homo sapiens, UniProt Q01543 1-452); conditions: protein: recombinant; tags: N-terminal GST; dsDNA, one strand shown
# T1 sequence: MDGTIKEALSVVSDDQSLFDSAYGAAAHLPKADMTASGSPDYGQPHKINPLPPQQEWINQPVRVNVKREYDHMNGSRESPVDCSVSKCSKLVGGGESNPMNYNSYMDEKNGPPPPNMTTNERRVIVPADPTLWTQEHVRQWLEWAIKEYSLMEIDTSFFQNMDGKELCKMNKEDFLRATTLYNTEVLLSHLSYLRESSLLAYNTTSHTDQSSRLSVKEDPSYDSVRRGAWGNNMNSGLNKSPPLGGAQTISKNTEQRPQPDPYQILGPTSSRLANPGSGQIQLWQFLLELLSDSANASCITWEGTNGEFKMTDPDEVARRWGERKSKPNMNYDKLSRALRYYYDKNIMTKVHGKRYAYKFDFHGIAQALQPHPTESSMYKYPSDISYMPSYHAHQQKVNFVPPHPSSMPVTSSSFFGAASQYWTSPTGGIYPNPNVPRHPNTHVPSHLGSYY
# Method in brief: (§1)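 Beads coated with glutathione captured GST-fused human transcription factors that had been expressed in yeast, and the factors were then given DNA barcodes and pooled with a tag-only sample. The pools were incubated with 200 nmole of a random double-stranded 16-mer DNA library in Tris/NaCl/DTT/glycerol buffer for 30 min at room temperature, washed, crosslinked with 0.1% formaldehyde and proximity-ligated with BsaI/T4 ligase at 37 °C for 1 h. PCR amplification and Illumina NextSeq500 sequencing came last. Binding signal is each hexamer's read frequency for a factor divided by its frequency for the tag-only sample.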
# ELK1 = molecular target: T2, ELK1 (Homo sapiens, UniProt P19419 1-428); conditions: protein: recombinant; tags: N-terminal GST; dsDNA, one strand shown
# T2 sequence: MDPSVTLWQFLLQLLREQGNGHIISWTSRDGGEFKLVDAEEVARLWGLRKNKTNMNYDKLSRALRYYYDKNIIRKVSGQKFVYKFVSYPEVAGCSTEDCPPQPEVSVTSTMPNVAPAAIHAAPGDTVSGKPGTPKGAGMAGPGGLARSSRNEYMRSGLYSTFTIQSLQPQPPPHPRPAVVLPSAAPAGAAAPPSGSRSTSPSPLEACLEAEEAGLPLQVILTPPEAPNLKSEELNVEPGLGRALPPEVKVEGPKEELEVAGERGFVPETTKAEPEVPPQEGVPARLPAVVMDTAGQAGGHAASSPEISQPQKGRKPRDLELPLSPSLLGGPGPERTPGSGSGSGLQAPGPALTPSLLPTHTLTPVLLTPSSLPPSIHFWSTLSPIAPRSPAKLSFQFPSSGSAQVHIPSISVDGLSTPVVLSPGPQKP
# Method in brief: as §1
# GABPA = molecular target: T3, GABPA (Homo sapiens, UniProt Q06546 1-454); conditions: protein: recombinant; tags: N-terminal GST; dsDNA, one strand shown
# T3 sequence: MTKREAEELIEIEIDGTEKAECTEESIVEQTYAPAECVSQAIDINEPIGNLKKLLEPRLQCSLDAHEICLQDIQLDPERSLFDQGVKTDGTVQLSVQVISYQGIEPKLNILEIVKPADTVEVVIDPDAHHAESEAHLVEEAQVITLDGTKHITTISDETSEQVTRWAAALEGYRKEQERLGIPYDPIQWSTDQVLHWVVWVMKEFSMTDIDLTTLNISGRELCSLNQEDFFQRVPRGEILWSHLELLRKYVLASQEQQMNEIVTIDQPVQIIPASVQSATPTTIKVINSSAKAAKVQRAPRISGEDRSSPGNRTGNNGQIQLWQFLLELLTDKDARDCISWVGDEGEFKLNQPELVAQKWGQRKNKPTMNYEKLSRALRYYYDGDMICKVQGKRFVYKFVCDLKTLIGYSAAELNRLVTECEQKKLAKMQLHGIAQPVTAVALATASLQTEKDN
# Method in brief: as §1
# ERG = molecular target: T4, ERG (Homo sapiens, UniProt P11308 1-479); conditions: protein: recombinant; tags: N-terminal GST; dsDNA, one strand shown
# T4 sequence: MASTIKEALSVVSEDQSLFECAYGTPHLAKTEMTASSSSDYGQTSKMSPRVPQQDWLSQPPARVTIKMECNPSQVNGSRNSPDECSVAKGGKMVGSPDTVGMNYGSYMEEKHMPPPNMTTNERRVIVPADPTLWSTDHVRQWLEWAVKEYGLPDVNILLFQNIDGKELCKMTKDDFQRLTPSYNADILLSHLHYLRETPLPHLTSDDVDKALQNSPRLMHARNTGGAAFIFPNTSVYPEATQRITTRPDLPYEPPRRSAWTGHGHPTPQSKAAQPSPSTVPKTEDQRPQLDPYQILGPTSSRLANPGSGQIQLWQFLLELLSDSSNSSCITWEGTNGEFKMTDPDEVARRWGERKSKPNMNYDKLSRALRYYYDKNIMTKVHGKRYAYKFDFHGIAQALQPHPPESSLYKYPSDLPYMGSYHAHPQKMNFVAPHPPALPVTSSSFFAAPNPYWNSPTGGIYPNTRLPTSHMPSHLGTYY
# Method in brief: as §1
# ELF1 = ELF1 (Homo sapiens, UniProt P32519 1-619); conditions: protein: recombinant; tags: N-terminal GST; dsDNA, one strand shown
# Method in brief: as §1
# EHF = molecular target: T5, EHF (Homo sapiens, UniProt Q9NZC4 1-300); conditions: protein: recombinant; tags: N-terminal GST; dsDNA, one strand shown
# T5 sequence: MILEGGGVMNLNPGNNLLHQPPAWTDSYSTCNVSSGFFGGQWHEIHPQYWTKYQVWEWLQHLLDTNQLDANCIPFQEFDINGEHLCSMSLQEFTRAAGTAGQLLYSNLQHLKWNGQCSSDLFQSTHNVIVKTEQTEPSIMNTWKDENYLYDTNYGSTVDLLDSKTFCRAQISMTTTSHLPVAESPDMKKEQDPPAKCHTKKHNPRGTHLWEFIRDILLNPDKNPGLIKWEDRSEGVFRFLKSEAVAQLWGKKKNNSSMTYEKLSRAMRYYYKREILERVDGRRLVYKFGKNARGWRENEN
# Method in brief: as §1
# SPI1 = SPI1 (Homo sapiens, UniProt P17947 1-270); conditions: protein: recombinant; tags: N-terminal GST; dsDNA, one strand shown
# Method in brief: as §1
# SPIB = SPIB (Homo sapiens, UniProt Q01892 1-262); conditions: protein: recombinant; tags: N-terminal GST; dsDNA, one strand shown
# Method in brief: as §1
# ELK3 = molecular target: T6, ELK3 (Homo sapiens, UniProt P41970 1-407); conditions: protein: recombinant; tags: N-terminal GST; dsDNA, one strand shown
# T6 sequence: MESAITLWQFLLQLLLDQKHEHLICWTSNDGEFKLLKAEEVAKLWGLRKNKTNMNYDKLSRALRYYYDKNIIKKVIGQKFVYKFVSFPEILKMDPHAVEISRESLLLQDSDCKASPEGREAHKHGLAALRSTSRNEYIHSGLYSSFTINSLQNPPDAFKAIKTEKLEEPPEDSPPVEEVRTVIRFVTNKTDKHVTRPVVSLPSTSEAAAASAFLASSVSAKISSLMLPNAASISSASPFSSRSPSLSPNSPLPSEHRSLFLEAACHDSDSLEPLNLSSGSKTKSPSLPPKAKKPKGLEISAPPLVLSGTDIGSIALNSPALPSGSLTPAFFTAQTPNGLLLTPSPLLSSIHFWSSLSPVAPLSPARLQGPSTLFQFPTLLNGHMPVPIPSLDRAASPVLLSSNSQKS
# Method in brief: as §1
# FEV = molecular target: T7, FEV (Homo sapiens, UniProt Q99581 1-238); conditions: protein: recombinant; tags: N-terminal GST; dsDNA, one strand shown
# T7 sequence: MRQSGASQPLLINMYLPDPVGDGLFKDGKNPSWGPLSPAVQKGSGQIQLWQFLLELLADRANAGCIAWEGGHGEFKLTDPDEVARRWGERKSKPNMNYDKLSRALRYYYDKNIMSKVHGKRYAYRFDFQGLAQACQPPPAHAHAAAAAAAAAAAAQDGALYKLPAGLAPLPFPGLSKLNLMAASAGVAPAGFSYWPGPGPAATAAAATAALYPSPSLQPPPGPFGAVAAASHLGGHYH
# Method in brief: as §1
# ETV5 = ETV5 (Homo sapiens, UniProt P41161 1-510); conditions: protein: recombinant; tags: N-terminal GST; dsDNA, one strand shown
# Method in brief: as §1
# HSF1 = HSF1 (Homo sapiens, UniProt Q00613 1-529); conditions: protein: recombinant; tags: N-terminal GST; chain copies: 3; dsDNA, one strand shown
# Method in brief: as §1
# SPIC = molecular target: T8, SPIC (Homo sapiens, UniProt Q8N5J4 1-248); conditions: protein: recombinant; tags: N-terminal GST; dsDNA, one strand shown
# T8 sequence: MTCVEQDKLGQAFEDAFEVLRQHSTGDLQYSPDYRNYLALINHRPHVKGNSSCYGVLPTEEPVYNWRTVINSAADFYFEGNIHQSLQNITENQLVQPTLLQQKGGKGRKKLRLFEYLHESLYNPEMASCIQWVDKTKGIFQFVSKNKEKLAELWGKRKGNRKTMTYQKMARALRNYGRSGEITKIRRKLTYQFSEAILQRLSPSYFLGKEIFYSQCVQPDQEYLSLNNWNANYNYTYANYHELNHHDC
# Method in brief: as §1
# ELF4 = ELF4 (Homo sapiens, UniProt Q99607 1-663); conditions: protein: recombinant; tags: N-terminal GST; dsDNA, one strand shown
# Method in brief: as §1
# ELK4 = molecular target: T9, ELK4 (Homo sapiens, UniProt P28324-2 1-405); conditions: protein: recombinant; tags: N-terminal GST; dsDNA, one strand shown
# T9 sequence: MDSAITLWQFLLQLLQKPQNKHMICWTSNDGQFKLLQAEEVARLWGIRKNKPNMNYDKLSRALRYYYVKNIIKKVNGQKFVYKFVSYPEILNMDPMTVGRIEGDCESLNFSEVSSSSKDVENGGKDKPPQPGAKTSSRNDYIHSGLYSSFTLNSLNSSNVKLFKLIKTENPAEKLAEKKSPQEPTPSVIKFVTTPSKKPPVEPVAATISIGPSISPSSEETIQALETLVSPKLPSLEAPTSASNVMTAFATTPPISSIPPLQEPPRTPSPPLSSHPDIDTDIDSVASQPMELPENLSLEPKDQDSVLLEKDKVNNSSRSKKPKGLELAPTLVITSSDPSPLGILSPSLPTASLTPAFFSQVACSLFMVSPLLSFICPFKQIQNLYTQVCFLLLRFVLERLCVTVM
# Method in brief: as §1
# ETV2 = molecular target: T10, ETV2 (Homo sapiens, UniProt O00321 1-342); conditions: protein: recombinant; tags: N-terminal GST; dsDNA, one strand shown
# T10 sequence: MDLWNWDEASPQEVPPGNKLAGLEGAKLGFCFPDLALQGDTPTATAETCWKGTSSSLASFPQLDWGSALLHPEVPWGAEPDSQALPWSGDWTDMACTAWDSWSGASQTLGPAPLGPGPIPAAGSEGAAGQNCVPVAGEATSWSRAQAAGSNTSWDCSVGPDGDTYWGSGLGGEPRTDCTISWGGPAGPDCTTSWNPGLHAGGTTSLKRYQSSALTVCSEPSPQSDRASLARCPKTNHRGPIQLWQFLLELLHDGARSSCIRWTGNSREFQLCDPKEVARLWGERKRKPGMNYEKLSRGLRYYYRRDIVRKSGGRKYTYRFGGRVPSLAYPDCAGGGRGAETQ
# Method in brief: as §1
# ELF3 = molecular target: T11, ELF3 (Homo sapiens, UniProt P78545 1-371); conditions: protein: recombinant; tags: N-terminal GST; dsDNA, one strand shown
# T11 sequence: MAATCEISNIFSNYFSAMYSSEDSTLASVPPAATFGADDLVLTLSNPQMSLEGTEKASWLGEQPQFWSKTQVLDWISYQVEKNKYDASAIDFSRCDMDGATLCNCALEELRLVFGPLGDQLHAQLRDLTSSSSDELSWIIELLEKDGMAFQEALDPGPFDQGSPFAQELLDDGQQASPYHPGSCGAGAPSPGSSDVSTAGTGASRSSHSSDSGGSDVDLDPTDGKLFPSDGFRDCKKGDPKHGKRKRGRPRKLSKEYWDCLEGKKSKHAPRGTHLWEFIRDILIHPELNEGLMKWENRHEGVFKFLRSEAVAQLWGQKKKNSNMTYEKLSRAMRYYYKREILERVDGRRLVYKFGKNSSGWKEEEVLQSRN
# Method in brief: as §1
# CRX = CRX (Homo sapiens, UniProt O43186 1-299); conditions: protein: recombinant; tags: N-terminal GST; dsDNA, one strand shown
# Method in brief: as §1
# ETV1 = ETV1 (Homo sapiens, UniProt P50549 1-477); conditions: protein: recombinant; tags: N-terminal GST; dsDNA, one strand shown
# Method in brief: as §1
# ELF4, sequence (Q99607 whole entry): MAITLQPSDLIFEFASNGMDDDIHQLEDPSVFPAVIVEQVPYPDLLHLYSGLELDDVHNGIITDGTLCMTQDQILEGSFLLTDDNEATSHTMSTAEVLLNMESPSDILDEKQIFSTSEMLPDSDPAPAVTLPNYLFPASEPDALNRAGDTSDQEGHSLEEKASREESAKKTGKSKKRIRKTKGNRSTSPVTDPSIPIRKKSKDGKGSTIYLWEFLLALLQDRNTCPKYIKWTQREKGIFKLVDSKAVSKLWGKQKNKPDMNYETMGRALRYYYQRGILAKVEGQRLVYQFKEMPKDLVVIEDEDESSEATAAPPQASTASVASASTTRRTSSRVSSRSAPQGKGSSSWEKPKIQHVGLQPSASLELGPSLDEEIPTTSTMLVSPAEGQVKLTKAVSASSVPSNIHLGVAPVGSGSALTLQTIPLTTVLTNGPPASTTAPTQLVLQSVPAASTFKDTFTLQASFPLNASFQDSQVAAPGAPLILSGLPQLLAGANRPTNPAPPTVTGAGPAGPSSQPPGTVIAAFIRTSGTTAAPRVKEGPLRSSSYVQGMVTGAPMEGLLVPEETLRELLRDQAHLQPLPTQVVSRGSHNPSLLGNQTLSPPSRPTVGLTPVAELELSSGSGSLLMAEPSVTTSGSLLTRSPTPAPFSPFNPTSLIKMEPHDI
# ETV5, sequence (P41161 whole entry): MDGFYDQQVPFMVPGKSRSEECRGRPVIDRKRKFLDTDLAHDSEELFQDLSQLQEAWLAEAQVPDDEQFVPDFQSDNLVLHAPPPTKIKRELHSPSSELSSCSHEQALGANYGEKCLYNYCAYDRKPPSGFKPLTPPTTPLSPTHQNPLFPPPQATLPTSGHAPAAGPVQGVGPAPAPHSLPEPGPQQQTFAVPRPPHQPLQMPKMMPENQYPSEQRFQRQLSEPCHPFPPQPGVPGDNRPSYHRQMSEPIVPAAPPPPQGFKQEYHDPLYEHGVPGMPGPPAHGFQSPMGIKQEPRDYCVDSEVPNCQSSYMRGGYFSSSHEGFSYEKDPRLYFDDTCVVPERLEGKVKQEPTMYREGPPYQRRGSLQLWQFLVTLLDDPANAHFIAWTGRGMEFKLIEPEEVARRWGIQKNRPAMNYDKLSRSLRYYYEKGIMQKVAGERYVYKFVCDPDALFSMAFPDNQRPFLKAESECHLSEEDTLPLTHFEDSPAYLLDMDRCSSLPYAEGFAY
# SPIB, sequence (Q01892 whole entry): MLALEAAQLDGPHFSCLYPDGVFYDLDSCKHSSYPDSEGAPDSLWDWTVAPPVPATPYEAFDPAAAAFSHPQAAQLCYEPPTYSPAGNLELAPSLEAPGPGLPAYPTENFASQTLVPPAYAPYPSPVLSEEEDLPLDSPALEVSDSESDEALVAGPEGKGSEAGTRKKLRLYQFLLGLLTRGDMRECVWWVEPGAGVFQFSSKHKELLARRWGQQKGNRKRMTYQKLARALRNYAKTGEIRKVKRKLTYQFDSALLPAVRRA
# CRX, sequence (O43186 whole entry): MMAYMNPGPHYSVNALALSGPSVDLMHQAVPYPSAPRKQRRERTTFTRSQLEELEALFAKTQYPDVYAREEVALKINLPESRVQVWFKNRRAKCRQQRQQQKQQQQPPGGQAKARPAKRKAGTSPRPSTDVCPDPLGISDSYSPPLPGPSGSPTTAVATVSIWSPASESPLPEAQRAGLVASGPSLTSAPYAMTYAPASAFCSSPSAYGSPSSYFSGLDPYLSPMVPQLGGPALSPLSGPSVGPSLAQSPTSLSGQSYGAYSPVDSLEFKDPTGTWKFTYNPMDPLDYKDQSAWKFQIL
# HSF1, sequence (Q00613 whole entry): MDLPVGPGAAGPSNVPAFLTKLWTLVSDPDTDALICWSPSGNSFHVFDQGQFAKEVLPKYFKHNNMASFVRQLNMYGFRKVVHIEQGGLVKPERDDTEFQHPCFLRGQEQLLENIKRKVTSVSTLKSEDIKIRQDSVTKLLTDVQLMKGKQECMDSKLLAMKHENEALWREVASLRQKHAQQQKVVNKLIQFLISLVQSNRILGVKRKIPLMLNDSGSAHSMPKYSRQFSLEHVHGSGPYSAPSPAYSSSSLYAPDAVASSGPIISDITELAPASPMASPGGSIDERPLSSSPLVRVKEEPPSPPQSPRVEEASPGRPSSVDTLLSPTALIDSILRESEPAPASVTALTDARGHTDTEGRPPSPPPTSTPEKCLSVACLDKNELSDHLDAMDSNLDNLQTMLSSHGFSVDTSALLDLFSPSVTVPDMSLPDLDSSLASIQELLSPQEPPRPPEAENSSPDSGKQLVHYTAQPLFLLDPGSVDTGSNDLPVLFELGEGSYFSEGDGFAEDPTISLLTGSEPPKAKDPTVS
# ELF1, sequence (P32519 whole entry): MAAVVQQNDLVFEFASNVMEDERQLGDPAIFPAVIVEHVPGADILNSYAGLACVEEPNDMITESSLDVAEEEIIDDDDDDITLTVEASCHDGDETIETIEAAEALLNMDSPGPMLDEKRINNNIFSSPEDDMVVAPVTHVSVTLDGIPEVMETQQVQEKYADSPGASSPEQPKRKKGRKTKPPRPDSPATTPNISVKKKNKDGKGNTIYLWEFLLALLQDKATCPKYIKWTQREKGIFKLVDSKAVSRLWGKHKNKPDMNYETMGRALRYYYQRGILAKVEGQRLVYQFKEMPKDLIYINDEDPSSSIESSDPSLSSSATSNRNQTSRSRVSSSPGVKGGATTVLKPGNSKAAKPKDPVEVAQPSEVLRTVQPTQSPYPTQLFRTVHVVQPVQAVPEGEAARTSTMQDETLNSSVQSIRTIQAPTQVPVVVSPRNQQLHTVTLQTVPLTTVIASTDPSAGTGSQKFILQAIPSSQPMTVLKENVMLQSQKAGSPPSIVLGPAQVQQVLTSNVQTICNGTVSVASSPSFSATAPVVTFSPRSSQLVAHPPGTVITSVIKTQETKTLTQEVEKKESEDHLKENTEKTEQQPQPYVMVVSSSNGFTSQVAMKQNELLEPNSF
# ETV1, sequence (P50549 whole entry): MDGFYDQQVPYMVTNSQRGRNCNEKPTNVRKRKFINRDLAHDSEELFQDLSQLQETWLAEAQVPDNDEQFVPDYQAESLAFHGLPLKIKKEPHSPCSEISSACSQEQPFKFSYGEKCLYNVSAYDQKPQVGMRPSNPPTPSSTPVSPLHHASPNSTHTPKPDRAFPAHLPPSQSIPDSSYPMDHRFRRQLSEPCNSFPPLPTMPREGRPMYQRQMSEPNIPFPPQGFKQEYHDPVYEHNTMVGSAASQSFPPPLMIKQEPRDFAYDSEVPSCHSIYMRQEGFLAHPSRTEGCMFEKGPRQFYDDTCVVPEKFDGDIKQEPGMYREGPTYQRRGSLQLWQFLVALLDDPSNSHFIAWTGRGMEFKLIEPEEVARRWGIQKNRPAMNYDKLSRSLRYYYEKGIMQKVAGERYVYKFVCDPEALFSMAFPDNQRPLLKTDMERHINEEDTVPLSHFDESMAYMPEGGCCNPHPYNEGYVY
sequence,measurement,setting,value
AGGTCT,binding signal,FLI1,"1.31 fold enrichment (6-mer frequency, TF over GST control)"
same,binding signal,ELK1,"1.17 fold enrichment (6-mer frequency, TF over GST control)"
same,binding signal,GABPA,"1.16 fold enrichment (6-mer frequency, TF over GST control)"
same,binding signal,ERG,"1.15 fold enrichment (6-mer frequency, TF over GST control)"
same,binding signal,ELF1,"1.22 fold enrichment (6-mer frequency, TF over GST control)"
same,binding signal,EHF,"1.19 fold enrichment (6-mer frequency, TF over GST control)"
same,binding signal,SPI1,"1.11 fold enrichment (6-mer frequency, TF over GST control)"
same,binding signal,SPIB,"1.22 fold enrichment (6-mer frequency, TF over GST control)"
same,binding signal,ELK3,"1.3 fold enrichment (6-mer frequency, TF over GST control)"
same,binding signal,FEV,"1.11 fold enrichment (6-mer frequency, TF over GST control)"
same,binding signal,ETV5,"1.2 fold enrichment (6-mer frequency, TF over GST control)"
same,binding signal,HSF1,"1.09 fold enrichment (6-mer frequency, TF over GST control)"
same,binding signal,SPIC,"1.13 fold enrichment (6-mer frequency, TF over GST control)"
same,binding signal,ELF4,"1.2 fold enrichment (6-mer frequency, TF over GST control)"
same,binding signal,ELK4,"1.23 fold enrichment (6-mer frequency, TF over GST control)"
same,binding signal,ETV2,"1.23 fold enrichment (6-mer frequency, TF over GST control)"
same,binding signal,ELF3,"1.08 fold enrichment (6-mer frequency, TF over GST control)"
same,binding signal,CRX,"1.21 fold enrichment (6-mer frequency, TF over GST control)"
same,binding signal,ETV1,"1.16 fold enrichment (6-mer frequency, TF over GST control)"
